From PubChem BioAssay
Activity calls are given as the source filed them. No rule for the calls is given here. Where a SMILES comes first, the peptide text is derived from it. The star is where a group is joined. Boc = CC(C)(C)OC(=O)*

What follows are compounds tested against Pantothenate synthetase (Mycobacterium tuberculosis (strain ATCC 25618 / H37Rv)) (UniProt P9WIL5) (assay: Recombinant Mtb pantothenate synthetase (PanC) inhibitors, coupled enzyme, confirmatory (AID 375;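 also: 0% = full reaction with vehicle and 100% = no enzyme background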)). Settings: coupled enzyme assay; at 10 µM, stronger effect = higher value.
Chain of Pantothenate synthetase (Mycobacterium tuberculosis (strain ATCC 25618 / H37Rv)) (P9WIL5 whole entry, looked up): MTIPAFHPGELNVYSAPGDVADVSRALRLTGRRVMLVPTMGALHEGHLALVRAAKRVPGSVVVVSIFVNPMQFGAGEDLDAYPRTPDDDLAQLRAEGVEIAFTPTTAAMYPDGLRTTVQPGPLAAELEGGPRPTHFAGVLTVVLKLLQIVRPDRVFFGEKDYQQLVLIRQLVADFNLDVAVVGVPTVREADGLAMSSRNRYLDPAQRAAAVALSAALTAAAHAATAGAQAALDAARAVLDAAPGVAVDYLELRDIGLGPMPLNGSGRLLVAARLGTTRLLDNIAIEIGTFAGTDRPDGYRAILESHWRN

| Structure (SMILES) | inhibition |
| --- | --- |
| Cc1ccc(S(=O)(=O)N2CCCC2C(=O)OCc2ccco2)cc1 (stereo unspecified) | 5% (inactive) |
| COC(=O)c1ccccc1NC(=O)Cn1ccnc1 | 0% (inactive) |
| COC(=O)n1c(=S)oc2cc(Cl)ccc21 | 0% (inactive) |
| CC1=C(C(N)=O)C(c2ccccn2)n2nc(SCc3ccccc3)nc2N1 (stereo unspecified) | 0% (inactive) |
| CCCn1nnc(NCc2ccc(OCc3cccs3)c(OC)c2)n1 | 0% (inactive) |
| CCC(C(=O)N1CCc2cc(OC)c(OC)cc2C1)c1ccccc1 (stereo unspecified) | 0% (inactive) |
| CCC(C)OC(=O)c1[nH]c2c(c1C)C(=O)CC(c1ccc(N(C)C)cc1)C2 (stereo unspecified) | 0% (inactive) |
| COc1ccc(-c2nc(C(N)=O)c3[nH]c(=O)n(-c4cccc(Cl)c4)c3n2)cc1OC | 1% (inactive) |
| CC(C)(C)OC(=O)N1CCCC1C(=O)N1CCCC1C(=O)N1CCCC1C(=O)O (stereo not drawn) (Boc-Pro-Pro-Pro-OH; configuration not given here) | 3% (inactive) |
| COc1ccc(N2CCN(c3nc4c(c(=O)[nH]c(=O)n4C)n3CCCc3ccccc3)CC2)cc1 | 13% (inactive) |
| CCCNc1nc2c(c(=O)n(C)c(=O)n2C)n1Cc1cccc(C)c1 | 0% (inactive) |
| COC(=O)c1ccccc1NC(=O)CSc1nnc(-c2ccncc2)o1 | 0% (inactive) |
| Cc1ccc2nc(NC(=O)Cn3cc4c(n3)CCCCC4)sc2c1 | 0% (inactive) |
| CS(=O)(=O)Nc1ccc(C(=O)NCCc2ccccc2)cc1 | 0% (inactive) |
| COc1cccc(N2C(=O)N(c3ccccc3Cl)C3CS(=O)(=O)CC32)c1 (stereo unspecified) | 3% (inactive) |
| O=S(=O)(c1ccc2nc(Cc3cccc(C(F)(F)F)c3)[nH]c2c1)N1CCOCC1 | 0% (inactive) |
